Compound activity from PubChem.
FMDV inh – antivirals against foot and mouth disease virus. hit rate 1.2% among 410,000. FMDV antiviral cell-based qHTS. Potency, µM (highest dose often 57.9 µM), for the others: top-dose activity change, negative = inhibition, usual class: inhibitors. AID 1159524; calls by dose curve; tested in HEK293T cells; also: read-out not given here; potency is read from the fitted curve at half-maximal effect; nearly all actives have a fitted effect of over 45% in size
Lassa entry inh – inhibitors of Lassa virus binding or cell entry | Lassa virus pseudotype entry inhibition, cell reporter | hit rate 1.2% among 300,000 | AID 540256 | Potency, µM (series often up to 37.9 µM), without a hit: at the highest dose activity change, negative = inhibition, usual class: inhibitors; calls by dose curve; tested in HEK293 cells; also: potency is read from the fitted curve at half-maximal effect; nearly all actives have a fitted effect of over 50% in size
HCV inhibitor – inhibitors of hepatitis C virus infection; Potency, µM (titrated, usually from 41.8 µM), without a hit: top-dose activity change, negative = inhibition, actives largely listed as inhibitors; hit rate 3.4% among 340,000; Huh7.5.1 HCVcc-Cre infection, luciferase reporter, 44 h; active = well fitted inhibition curve with a large enough effect; inconclusive = small, poorly fitted or top-dose-only effect, or another doubt; inactive = no such curve, though single readings can be large or run the other way; also: potency is read from the fitted curve at half-maximal effect
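HCVcc-Cre virus at an moi near 0.5 was added right after compound to cells cultured 4 h from seeding (1,000 cells/well). Luciferase activity was determined 44 h later, 15 min after substrate addition at RT.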
HCMV inh – inhibitors of human cytomegalovirus. HFF cells, HCMV-luciferase reporter, 72 h; stronger effect = lower value. activity change, negative = inhibition, % at 57.5 µM. hit rate 4.5% among 410,000; in the data active = activity change below about -60%; inconclusive = no clear call, values can overlap the other calls; inactive = above about -39%
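HFF cells seeded 16 h at 37C, treated with compounds, infected with luciferase-reporter HCMV at MOI 1 PFU/cell; luciferase read at 72 h post infection, normalized to buffer-only and Salinomycin controls.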
Marburg entry inh – inhibitors of Marburg virus binding or cell entry; Potency, µM (top dose mostly 37.8 µM), for inactives: at the highest dose activity change, negative = inhibition, hits mostly inhibitors; AID 540276; Marburg virus pseudotyped entry inhibition, cell reporter; hit rate 1.8% among 300,000; calls by dose curve; tested in HEK293 cells; also: potency is read from the fitted curve at half-maximal effect
* marks the source's active call; other numbers are inactive results; ? = inconclusive; / = not tested or not shown; ! = not active in a repeat; [ ] = dose if it differs, or a comment. Only some compounds are listed: those with a hit (about 7.9% of all), similar ones and a draw of the others. % is scaled to controls: 0 for no effect and ±100 for the full control effect.

SMILES	FMDV inh	Lassa entry inh	HCV inhibitor	HCMV inh	Marburg entry inh
COC(=O)c1c(C)[nH]c(C(=O)OCC(=O)c2ccc(C)s2)c1C	36.8%	?	11.2µM*	51.6	?
CN1C(=O)[C@]2(c3ccccc31)[C@H]1CCCC=C1C(C#N)=C(N)C2(C#N)C#N	/	/	/	/	-5.9%
CCn1c(-c2cccc(OC)c2)nc2cc(NC(C)=O)cc(C(=O)N3CCCC(C(C)=O)C3)c21 (configuration not stated)	-1.7%	/	/	/	/
Cc1ccc(-c2[nH]ncc2C(=O)c2cccc(F)c2)c(O)c1	-2.2%	3.6%	?	-74.6*	-3.1%
CCCN1C(=O)/C(=C/c2ccc(N3CCOCC3)cc2)NC1=S	-15.6%	/	-20.5%	-4.9	/
COc1cc(CNC(=O)CCCC/C=C/C(C)C)ccc1O	44.7µM*!	/	0.9%	-8.1	/
O=C(Cc1n[nH]c(=O)c2ccccc12)OCC(=O)c1ccccc1Cl	-6.9%	24.3%	23.8%	21.1	-5.5%
Cc1ccccc1CNc1ccc(C(CC(N)=O)NC(=O)c2ccccc2)cc1[N+](=O)[O-] (configuration not stated)	-13.1%	/	11.2µM*	?	/
COc1ccc(C(=O)NNC(=O)C(NC(=O)c2ccccc2NC(=O)c2ccco2)C(C)C)cc1 (configuration not stated)	-17.4%	-2.0%	4.4%	-38.5	16.9%[46.1 µM]
CCN(CC)c1ccc(C=C2C(=O)N(C)C(=S)N(C)C2=O)o1	-3.0%	-5.2%	3.5%	1.2	?
S=C(NCc1ccc(Cl)cc1)Nc1ccncc1	5.8%	/	6.31µM*	?	/
Cc1ccc(NC(=O)c2ccc(Cl)c(S(=O)(=O)N3CCc4ccccc43)c2)nc1	-27.0%	?	?	-78.8*	?
Clc1ccc(COC(Cn2ccnc2)c2ccc(Cl)cc2Cl)c(Cl)c1 (configuration not stated)	?	?	?	-60.6*!	?
COc1ccc(NC(=O)C(CCCCNC(=O)OC(C)(C)C)NC(=O)OCc2ccccc2)cc1 (configuration not stated)	-28.5%	2.06µM*	0.9%	-17.9	9.7%
COc1ccc(-c2noc3c2-c2nc(-c4c(F)cccc4F)sc2CC3)cc1	?	/	3.55µM*	9.3	/
Cc1cccc(C(=O)c2cn[nH]c2-c2ccc(C)cc2O)c1	-10.9%	-1.2%	-24.6%	22.7	-0.8%
COc1ccc(CCNc2cc(C)nc3c(-c4ccccc4OC)cnn23)cc1OC	-1.0%	-8.1%[46.1 µM]	12.6µM*	/	11.2µM*
CN1CCN(c2nc(N3CCN(c4ccccc4)CC3)ncc2F)CC1	/	-17.1%	6.31µM*	-28.9	?
O=C(c1ccc(N2CCN(C(=O)c3ccc(F)cc3F)CC2)cc1)c1cccc(F)c1	?	/	11.2µM*	-35.5	/
COc1cc(Br)cc(/C=N/NC(=O)Cc2ccc(C(F)(F)F)cc2[N+](=O)[O-])c1O	-22.8%	?	?	-102.1*	?
Cc1cccc(Nc2nc(-c3ccccc3)nc3ccccc23)c1	-28.9%	-7.9%[46.1 µM]	/	-32.5	/
Cc1ccc(S(=O)(=O)N2CCC(C(=O)N3CCCC3C(=O)N[C@@H](CC(C)C)C(=O)NCC(N)=O)CC2)cc1 (some centres not stated)	-6.3%	/	1µM*	14.1	/
O=C(Nc1ccc2c(c1)oc1ccccc12)C1CC1	27.9%	12.4%	10µM*	86.1	?
CC1=C(C(=O)N2CCOCC2)CC(CC(=O)NC2CCCCC2)C(=O)N1CCCN1CCCC1=O (configuration not stated)	-0.5%	/	/	-11.1	/
O=S(=O)(NC1CCCCC1N1CCC(O)CC1)c1ccccc1 (configuration not stated)	12.7%	23.7%	20.8%	-2.8	-10.2%
SMILES	FMDV inh	Lassa entry inh	HCV inhibitor	HCMV inh	Marburg entry inh
Oc1cc(Nc2cccnc2)cc2cccnc12	-13.9%	/	/	-97.7*	/
O=C(Nc1ccc2oc(-c3ccncc3)nc2c1)c1cccs1	0.4%	-5.0%	?	-11.1	?
CCCCN(Cc1nc2ccccc2c(=O)[nH]1)C(=O)COc1ccc(F)cc1Cl	-24.8%	/	7.2%	14.3	/
CC(C)CCNC(=O)c1cccc(S(=O)(=O)N2CCc3ccccc32)c1	3.3%	3.98µM*	?	8.0	?
N#Cc1ccccc1S(=O)(=O)N1CCC(Oc2ccc(-n3cnnn3)cc2)CC1	?	?	/	-27.1	?
COc1ccc(CNCCC(c2ccc(F)cc2)c2ccc(OC(C)C)cc2)cc1OC (configuration not stated)	-1.4%	?	?	-97.1*	?
O=C(c1ccc(Cl)c(S(=O)(=O)N2CCc3ccccc32)c1)N1CCN(c2ccccc2O)CC1	?	?	?	-39.2	?
COc1cc(C(=O)N/N=C/c2ccsc2C)cc(OC)c1OC	-13.3%	?	?	-78.6*	?
Clc1ccc(SCc2cc(N3CCOCC3)nc(-c3ccccn3)n2)cc1	-26.3%	?	8.91µM*	-92.0*	?
Cc1c(Cl)cccc1NC(=O)CCC(=O)N/N=C/c1ccc[nH]1	0.0%	?	1µM*	-99.6*	3.16µM*
O=C(N[C@@H](Cc1ccccc1)C(=O)OCc1ccccc1)c1nc[nH]c1C(=O)N1CCNCC1	-2.7%	/	27.3%	-83.5*	/
CCCCn1nnnc1C(CCc1ccccc1)N1CCC(n2c(=O)[nH]c3ccccc32)CC1 (configuration not stated)	20µM*	/	/	-101.3*	/
O=C(C1CCN(S(=O)(=O)c2ccccc2)CC1)N1CCc2ccccc21	-10.1%	0.5%	-1.4%	24.3	-5.0%
COc1cc(OC)cc(C(=O)Nc2cccc3cccnc23)c1	10.3%	-2.1%	-15.0%	-3.5	?
C#CCn1c(=NC(=O)c2cccs2)sc2cccc(OCC)c21	-20.8%	/	?	-67.1*	/
CN(C)CCNC(=O)c1ccc(-n2c(-c3ccccc3)cc3c2CCCC3)cc1	-9.1%	?	/	-92.3*	/
CC(C)Cn1c(N)c(C(=O)COC(=O)c2cc(C3CC3)nc3ccccc23)c(=O)n(C)c1=O	31.6µM*	20.6µM*	?	15.1	-36.3%
CCOc1ccc(CNC(=O)Nc2ccc3c(c2)N(C)C(=O)c2ccccc2S3)cc1	?	-9.6%[46.1 µM]	/	-62.2*	-28.5%[46.1 µM]
C=CCN=C1S/C(=C\c2ccc(Cl)cc2)C(=O)N1CC=C	-19.5%	-8.0%[46.1 µM]	-6.1%	-84.1*	0.2%[46.1 µM]
Cc1ccc(CCNC(=O)c2ccc(CS(=O)(=O)c3ccc(Br)cc3)o2)cc1	9.6%	3.3%[46.1 µM]	/	-6.0	?
CCOc1ccc2c(c1)c(=O)c(S(=O)(=O)c1ccc(CC)cc1)cn2Cc1cccc(Cl)c1	-0.6%	-13.9%[46.1 µM]	/	-16.7	10.0%[46.1 µM]
CCC(CN(C)C)Oc1cc(NCc2ccccc2)c2ncn(C(C)C)c2c1 (configuration not stated)	-15.3%	/	?	/	/
CN(Cc1ccccc1)C(=O)CCSc1nc(-c2ccc3c(c2)OCO3)cc(C(F)(F)F)n1	-18.3%	?	10µM*	-26.8	?
Cc1csc(NC(=O)CSc2nc3sc(C)c(C)c3c(=O)[nH]2)n1	-8.9%	14.9%	-3.5%	0.2	16.0%
COc1ccc2oc(-c3ccc(NC(=O)c4ccc(Cl)cc4Cl)cc3)nc2c1	?	-6.2%[46.1 µM]	/	?	/
CCOC(=O)c1noc2c1CCC2	-2.4%	/	/	8.8	/
Cc1cc(N/N=C/c2ccc(O)cc2O)nc(-n2nc(C)cc2C)n1	?	7.31µM*	?	?	3.66µM*
